# High-throughput results: PubChem, several laboratories
# MRP reversal: reverses drug resistance mediated by MRP; 85,000 tested, 0.04% active; differential viability (reversal), % at 10 µM; H69AR cells + 2 uM doxorubicin, CellTiter-Glo, 72 h;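 active means viability drop by adding the cancer drug above about 55%, with treated viability meeting a 40% cutoff, limit read from the data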;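 further: viability without doxorubicin minus viability with 2 µM doxorubicin for each compound; larger differential means the compound sensitizes cells more to doxorubicin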
# CYP2C9 act: increases human cytochrome P450 2C9 activity. recombinant CYP2C9, luciferin-H conversion, luminescence; stronger effect = higher value; factor 1 = untreated enzyme, 0 = blocked. activation factor at 5 µM. AID 1024. 96,000 tested, 1.4% active;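 active means activation factor of 2 or more for CYP2C9 at a 5 µM dose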;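 further: 0 = sulfaphenazole-blocked wells and 1 = vehicle-only wells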
# CYP2C9 inh: human CYP2C9 inhibition; P11712; CYP2C9 Supersomes, luciferin-H conversion, luminescence; inhibition, % at 5 µM; 96,000 tested, 20% active;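 active means blocking of liver enzyme CYP2C9 beyond about 50% at 5 µM, limit read from the data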
# MRP-1 activ: activates MRP-1; H69AR cells + doxorubicin, viability rescue, CellTiter-Glo; viability increase, % at 10 µM; 140,000 tested, 0.61% active; AID 799;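 active means viability gain under doxorubicin at or above a set limit, the compound median plus 3 SD, cut at about 4.7% in these data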;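 further: MRP-1 overexpressing cells given doxorubicin 25 µM after compound pretreatment; 18-22 h compound pretreatment then 72 h with doxorubicin before readout; 0% = doxorubicin-only wells and 100% = vehicle-treated cells without doxorubicin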
# CYP2C19 inh: blocks human cytochrome P450 2C19 | P33261 | CYP2C19 Supersomes, luciferin-H EGE luminescence, 30 min | inhibition, % at 5 µM | 96,000 tested, 21% active;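 active means CYP2C19 inhibition above a set limit at 5 µM in the primary screen, cut at about 50% in these data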;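 further: plate controls were negative control wells for no effect and 2.5 mM tranylcypromine positive control for full effect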
# Target sequence (P33261 whole entry, looked up): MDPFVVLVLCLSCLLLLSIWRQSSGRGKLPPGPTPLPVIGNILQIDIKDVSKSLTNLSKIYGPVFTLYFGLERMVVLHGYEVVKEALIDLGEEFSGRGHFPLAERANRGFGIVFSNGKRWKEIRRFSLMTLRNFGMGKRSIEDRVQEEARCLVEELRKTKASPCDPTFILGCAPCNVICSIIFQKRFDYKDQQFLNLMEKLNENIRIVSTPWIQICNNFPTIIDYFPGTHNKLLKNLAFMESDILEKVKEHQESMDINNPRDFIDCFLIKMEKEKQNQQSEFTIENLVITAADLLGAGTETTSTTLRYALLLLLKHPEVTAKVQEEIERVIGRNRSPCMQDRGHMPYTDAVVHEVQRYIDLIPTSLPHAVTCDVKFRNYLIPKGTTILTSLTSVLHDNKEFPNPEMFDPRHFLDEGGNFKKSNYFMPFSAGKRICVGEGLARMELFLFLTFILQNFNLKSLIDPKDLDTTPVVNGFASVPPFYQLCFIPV
# CYP2C19 act: increases human CYP2C19 enzyme activity; recombinant CYP2C19, luciferin-H EGE luminescence; stronger effect = higher value; 0 = fully inhibited enzyme, 1 = untreated enzyme; activation factor at 5 µM; 96,000 tested, under 10 active; P33261;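 active means activation factor of at least 2 at 5 µM in the primary screen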;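 further: 0 = wells with 2.5 mM tranylcypromine and 1 = vehicle-only wells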
# * marks the source's active call; other numbers are inactive results; / = no result given. Hits are enriched below; roughly 21% of the tested compounds scored in any of these assays.
SMILES,MRP reversal,CYP2C9 act,CYP2C9 inh,MRP-1 activ,CYP2C19 inh,CYP2C19 act
COc1ccccc1C(=O)NCCCn1cc(Br)c(C)n1,8,0.8,21,0,73*,0.3
CCOC(=O)CC1=C(C(=O)OCC)C(c2cc(OC)c(OC)cc2OC)C(C#N)=C(N)O1 (stereo unspecified),4,0.5,48,0,33,0.7
Cn1cnnc1SCC(=O)N1CCC(Cc2ccccc2)CC1,11,1,1,-1,77*,0.2
Cc1[nH]c2ccccc2c1SCC(=O)O,-2,/,/,-1,/,/
C=CCn1c(SCC(=O)O)nnc1-c1ccccc1,2,/,/,-2,/,/
O=C(COc1ncnc2ccccc12)NCCCN1CCCC1=O,1,1.3,-26,-2,-23,1.2
COC(=O)c1ccc2c(c1)N(Cc1nc(-c3ccc(Cl)cc3)oc1C)C(=O)C1CCCN21 (stereo unspecified),-9,/,/,/,/,/
COc1ccccc1NC(=O)C(O)C(O)C(=O)Nc1ccccc1OC (stereo unspecified),5,3.2*,-216,0,21,0.8
COc1ccc(C(=O)/C=C(\N)C(F)(F)F)c(O)c1,-8,0.8,16,0,60*,0.4
CCOC(=O)c1c(NC(=O)CSc2nnc3c(n2)[nH]c2ccc(F)cc23)sc(C(C)=O)c1C,/,0.2,76*,-3,64*,0.4
Oc1cccc(C(=S)N2CCN(Cc3ccccc3)CC2)c1,6,0.3,68*,-2,100*,0
COc1ccc2[nH]c(=O)c(CN(Cc3ccco3)Cc3nnnn3Cc3ccccc3)cc2c1,/,1,-4,-3,12,0.9
Cc1cc(C)c2c(=O)[nH]c(SCC(=O)c3ccc(C(C)C)cc3)nc2n1,2,0.5,51*,-1,15,0.9
CCOC(=O)C(NC(C)=O)(Nc1ccc(F)cc1)C(F)(F)F (stereo unspecified),-15,0.9,6,-1,63*,0.4
COc1ccc(CNC(=O)C2CCN(S(=O)(=O)c3cccc4cccnc34)CC2)cc1,14,/,/,0,/,/
Cc1ccc(C(=O)Cn2c(N3CCOCC3)nc3c2c(=O)n(C)c(=O)n3C)cc1,-7,0.5,54*,-1,-11,1.1
O=C(Cc1nc(-c2ccc(Br)s2)cs1)NCCN1CCOCC1,6,0.7,34,0,77*,0.2
O=C(CSc1nc2ccccc2o1)Nc1ccc(N2CCOCC2)c(Cl)c1,7,0.1,89*,3,73*,0.3
CC(=O)NC1(c2ccccc2)CCN(Cc2nnnn2C(C)(C)C)CC1,10,0.7,32,-2,67*,0.3
CSC(=O)CC(=O)NC(=O)c1ccccc1,0,0.5,48,1,1,1
O=C(c1cc(-c2cccs2)nc2ccccc12)N1CCN(S(=O)(=O)c2cccc(F)c2)CC1,-37,0.3,69*,-1,0,1
CCCCCn1c(-c2ccco2)nc2nc3ccccc3nc21,-11,0.6,40,-4,10,0.9
CCOC(=O)/C=C1\SCC(=O)N1CC(=O)NC1CCCCC1,8,1,3,0,67*,0.3
COC(=O)Cn1cnc2sc(C)c(S(=O)(=O)N3CCC(C)CC3)c2c1=O,7,0.9,7,-1,26,0.7
Cc1ccc(C(C(=O)NC2CCCCC2)N(Cc2ccco2)C(=O)Cn2cnc3ccccc32)cc1 (stereo unspecified),11,/,/,-5,/,/
SMILES,MRP reversal,CYP2C9 act,CYP2C9 inh,MRP-1 activ,CYP2C19 inh,CYP2C19 act
Cn1c(C(=O)NCCCN2CCOCC2)cc2c(=O)n(C)c3ccccc3c21,33,0.9,6,-2,14,0.9
CCOc1ncccc1C(=O)OCC(=O)c1cccs1,/,0.6,43,-1,24,0.8
OC(COCC1COc2ccccc2O1)CN1CCN(c2ccccn2)CC1 (stereo unspecified),8,1.1,-14,0,19,0.8
O=c1cc(NCc2ccco2)[nH]c(=O)n1-c1ccc(Br)cc1,9,/,/,-2,/,/
O=C(C1CC1)N1CCc2cc(Br)cc(S(=O)(=O)N3CCN(c4ccccn4)CC3)c21,18,0.1,95*,-2,72*,0.3
Cn1c(=O)c2c(nc(NC3CCCCC3)n2CC(O)COc2ccccc2)n(C)c1=O (stereo unspecified),47,0.5,52*,-5,37,0.6
